Shown are actives, neighbours in structure and some others; about 2.7% of the full set was active somewhere.
LDHA inh: qHTS assay for inhibitors of human lactate dehydrogenase; purified LDHA, NADH/diaphorase-resazurin fluorescence; stronger effect = lower value; activity change, % (values are at about 110 or 230 µM); 480,000 compounds, 0.15% hits; in the data active means activity change below about -30%; inconclusive means mostly about -25% to -30%;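 further: plate controls were DMSO wells for no effect and wells without enzyme for full effect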
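Human LDH5 (2 nM) was incubated with 0.06 mM NADH and 0.2 mM pyruvate for 5 min at room temperature in Tris pH 7.4. Remaining NADH was coupled through diaphorase/resazurin, and resorufin fluorescence was read at 0 and 20 min.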
mIDH1 inhibitor: qHTS for Inhibitors of mutant isocitrate dehydrogenase 1 (IDH1): qHTS; Isocitrate dehydrogenase [NADP] cytoplasmic (Homo sapiens), O75874; IDH1-R132H enzyme, NADPH consumption, diaphorase/resazurin fluorescence; Potency, µM (highest dose often 76.6 µM), for the others: top-dose activity change, negative = inhibition, hits mostly inhibitors; 390,000 compounds, 0.093% hits; AID 602179, 2012; further: potency means the concentration at half of the fitted maximal effect; on the % scale 0 is the no-effect control and ±100 the full control effect; nearly all actives have a fitted effect of over 65% in size
Target sequence (O75874 whole entry R132H, stated change not applied): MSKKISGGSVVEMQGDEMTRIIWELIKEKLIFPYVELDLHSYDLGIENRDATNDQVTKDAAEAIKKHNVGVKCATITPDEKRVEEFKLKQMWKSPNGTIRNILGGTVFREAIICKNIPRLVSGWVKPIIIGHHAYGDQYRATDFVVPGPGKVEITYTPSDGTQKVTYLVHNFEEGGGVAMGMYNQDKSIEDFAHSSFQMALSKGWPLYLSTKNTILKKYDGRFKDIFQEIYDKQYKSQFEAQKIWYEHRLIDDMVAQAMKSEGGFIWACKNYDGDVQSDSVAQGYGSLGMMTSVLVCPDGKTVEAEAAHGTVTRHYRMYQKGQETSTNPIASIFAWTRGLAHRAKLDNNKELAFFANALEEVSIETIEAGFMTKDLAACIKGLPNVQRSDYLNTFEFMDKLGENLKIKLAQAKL
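IDH1-R132H (0.5 ug/mL) preincubated 30 min with compound, then NADPH (0.016 mM) and alpha-KG (2 mM) added; 80 min at RT, pH 7.5. Remaining NADPH coupled via diaphorase/resazurin to fluorescence (540/590 nm); concentration-response curves normalized to no-enzyme control.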
Nrf2 ARE act: qHTS of Nrf2 Activators | 410,000 compounds, 0.31% hits | AID 624171, 2012 | Potency, µM (titrated, usually from 46.1 µM), for inactives: at the top dose activation, most hits filed as activators | AREc32 ARE-luciferase reporter (MCF7-derived line), luminescence, 24 h; further: potency means the concentration at half of the fitted maximal effect; % of control where 0% means no effect; nearly all actives have a fitted effect of over 65% in size
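Each well held 1000 AREc32 cells, which were incubated with compound for 24 hr at 37 deg C after overnight attachment, and ARE reporter activity was quantified by firefly luciferase luminescence.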
Nrf2 inh: Nrf2 qHTS screen for inhibitors. 360,000 compounds, 2.1% hits. AID 504444, 2011. Potency, µM (highest dose often 46 µM), inactives show top-dose activity change, negative = inhibition, hits mostly inhibitors. A549 ARE-Fluc reporter, luciferase luminescence, 18-24 h; further: potency means the concentration at half of the fitted maximal effect; on the % scale 0 is the no-effect control and ±100 the full control effect; nearly all actives have a fitted effect of over 60% in size
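Cells were seeded and rested 2 h, then exposed to compounds for 18-24 h. CellTiter-Fluor was read first as a viability measure. BugLite was added 15 min before the final luminescent read of ARE-luciferase activity in A549 cells.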
12-LOX inh: Primary qHTS assay for inhibitors of human arachidonate 12S-lipoxygenase (ALOX12): Round 2; Polyunsaturated fatty acid lipoxygenase ALOX12 (Homo sapiens), P18054; Potency, µM (series often up to 108 µM), for inactives: at the highest dose activity change, negative = inhibition, usual class: inhibitors; purified 12hLO, xylenol orange hydroperoxide absorbance; AID 1671190, 2021; 580,000 compounds, 1.1% hits; further: potency means the concentration at half of the fitted maximal effect; on the % scale 0 is the no-effect control and ±100 the full control effect
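Hydroperoxide product was detected by ferrous iron/xylenol orange as the 573 to 405 nm absorbance ratio. Arachidonic acid at 40 uM (final) was turned over for 30 min at room temperature by 150 nM human 12hLO, pH 7.0 Hepes buffer, after 15 min compound preincubation.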
A549 tox: Nrf2 qHTS screen for inhibitors: counterscreen for cytotoxicity. 390,000 compounds, 0.16% hits. A549 ARE-Fluc cells, CellTiter-Fluor viability, 18-24 h. Potency, µM (doses to about 46 µM), for inactives: at the top dose activity change, negative = cytotoxicity, most hits filed as inhibitors; further: potency means the concentration at half of the fitted maximal effect; on the % scale 0 is the no-effect control and ±100 the full control effect
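A549 ARE_Fluc cells in 5% FBS OPTI-MEM were exposed to compounds in concentration-response for 18-24 h at 37 deg C. Viability was read by CellTiter-Fluor fluorescence (Ex 405/Em 525) after 30 min, before the luciferase read.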
* = called active by the depositor; ? = inconclusive; / = no result given; [ ] = remark or other dose. Unless noted, the call rests on the fitted dose curve; in most records, active means well fitted curve in the direction sought with a large enough effect; inconclusive means small, poorly fitted or top-dose-only effect, or another doubt; inactive means no such curve, though single readings can be large; an effect the other way counts as inactive or inconclusive.

SMILES | LDHA inh | mIDH1 inhibitor | Nrf2 ARE act | Nrf2 inh | 12-LOX inh | A549 tox
CCC(=O)Nc1nc(C)c(-c2csc(Nc3ccc(C(=O)O)cc3)n2)s1 | 1 | -1% | -1% | 16% | -16% | -1%
CCC(c1nc2ccccc2[nH]1)n1c(=O)c(-c2ccco2)nc2ccccc21 (stereo not given) | 0 | / | / | / | 25µM* | /
Cc1cccc(N/N=C/c2ccncc2)c1 | -4 | 3% | 8% | ? | 45µM* | 5%
O=C(Nc1cccc(Cl)c1N1CCCCC1)c1ccc2c(c1)OCCO2 | 0 | 7% | -1% | ? | -24% | -7%
CC(C)(C)c1ccc(OCCn2cc(C(=O)C(F)(F)F)c3ccccc32)cc1 | 8 | / | / | / | 3% | /
CS(=O)(=O)NC[C@H]1Cn2c(-c3ccc(F)cc3)cnc2CO1 | / | / | / | / | -1%[176 µM] | /
CC(C)(C)c1ccc(C(=O)NCc2ccc(Cl)cc2)cc1 | -5 | 2% | 0% | ? | -9% | 1%
Fc1ccc(-n2nnnc2-c2cnc(-c3cccs3)nc2C(F)(F)F)cc1 | 6 | 5% | -2% | 15µM* | 4% | ?
Cc1ccc(-c2ccc(C3C4C=CCCC4(C)C(=O)N3Cc3ccccc3)c(F)c2)cc1 (stereo not given) | / | / | / | -27% | / | 12%
NCCCC[C@H]1NC(=O)[C@H](CCC(=O)O)NC(=O)c2cc([N+](=O)[O-])cc(I)c2OCC[C@@H](C(N)=O)NC1=O | -40* | 22% | 1% | -1% | / | -22%
COc1ccc(/C=N/n2c(-c3ccc(C)cc3)n[nH]c2=S)cc1OC | -14 | 2% | 2% | -17% | 10µM* | -5%
Cc1nc2cc(NC(=O)c3ccc(CNC(N)=O)cc3)ccc2o1 | -6 | / | / | / | -1% | /
O=C1Nc2cc(C(=O)NCCCN3CCCC3)ccc2S/C1=C/c1ccccc1F | -2 | 9% | -4% | 14% | 7% | -3%
Cc1ccc(C(C)(C)c2ccc(C(=O)O)cc2)cc1 | -4 | / | / | / | -6% | /
COc1cccc(NC(=O)CS(=O)(=O)Cc2nc(-c3ccc(C)cc3)oc2C)c1 | -10 | -1% | 1% | 26µM* | -3% | -15%
O=C1OC(c2ccc(O)cc2)(c2ccccc2O)c2ccccc21 (stereo not given) | -5 | 4% | 3% | -11% | ? | 16%
O=c1nc2s/c(=C\c3ccc(-c4ccccc4[N+](=O)[O-])o3)c(=O)n2nc1-c1ccccc1 | 9 | 1% | 9% | 14% | 11µM* | -2%
COc1ccc(NC(=O)c2ccc3c(=O)n4c(nc3c2)CCCCC4)cc1 | -7 | -3% | 2% | -3% | -11% | -10%
Cc1ccc(-c2cc(C(=O)OCC(=O)NC34CC5CC(CC(C5)C3)C4)c3ccccc3n2)o1 | 10 | / | / | / | 1.3µM* | /
CCCCCCCC(=O)N/N=C/c1ccc([N+](=O)[O-])o1 | -14 | -8% | 12% | ? | -16% | -2%
COc1cc(NC(=O)c2ncn(-c3ccccc3)n2)cc(OC)c1 | -13 | / | 9% | ? | -16% | 0%
FC(F)(F)c1nc(=S)c2ccccc2[nH]1 | -2 | 16% | 7% | 5% | 28µM* | 2%
COc1ccc(C(=O)NC(=S)Nc2ccc(S(=O)(=O)Nc3cc(OC)nc(OC)n3)cc2)cc1 | -16 | 0% | 2% | 4% | 7.1µM* | 9%
CC(C)CC(=O)Nc1c(C(=O)N2CCN(c3ccccc3F)CC2)oc2ccccc12 | 1 | -7% | 1% | 26µM* | -7% | -12%
Cc1ccc(S(=O)(=O)Nc2cc(Cl)c(O)c3ncccc23)cc1 | 28 | 22% | 6% | 21µM* | 4.5µM* | -23%
SMILES | LDHA inh | mIDH1 inhibitor | Nrf2 ARE act | Nrf2 inh | 12-LOX inh | A549 tox
CCC(=O)N1CCCC(c2nc(-c3ccc4nc[nH]c4c3)no2)C1 (stereo not given) | / | / | / | / | 28% | /
C=CCc1ccccc1OCC(O)CN (stereo not given) | 9 | / | / | / | -1% | /
O=C(CCC(=O)N1CCC(c2noc3ccc(F)cc23)CC1)N1CCSCC1 | -12 | / | / | / | 16% | /
CC(C)C(=O)NC(=S)/C=C1/N(C)c2ccccc2C1(C)C | -2 | 8% | 0% | -26% | 35µM* | -16%
CCOc1ccc(OCc2ccc(C(=O)N/N=C(\C)c3ccccn3)cc2)cc1 | 0 | 4% | 13% | ? | 0% | ?
Cc1cccc(NC(=O)N2CCCC(Cn3c(C)nc4cccnc43)C2)c1 (stereo not given) | / | / | / | / | -3% | /
CC(=O)c1ccc(NC(=O)N2CCN(c3cccc(Cl)c3)CC2)cc1 | -3 | -2% | -1% | 9.2µM* | 0% | -7%
O=C(O)COc1ccc(-c2nccc(-c3ccccn3)n2)cc1 | -14 | 9% | -1% | 2.1µM* | ? | -1%
COc1cc(C2C3=C(CCCC3=O)OC3=C2C(=O)CCC3)ccc1OCc1ccc(C(=O)O)cc1 | 3 | / | / | / | ? | /
Brc1cccc(-c2nc3c4ccccc4ccn3c2Cc2ccsc2)c1 | -16 | / | 11µM* | / | -3% | /
Cc1ccc(-c2nc(NC(=O)CSc3nnc4scc(-c5ccccc5)n34)ns2)cc1 | -1 | 8% | 3% | 21µM* | 298% | ?
COc1cc(/C=C(/C#N)C(=O)NCCCc2ccccc2)ccc1OCC(=O)O | -34* | 18% | 0% | 7% | -95% | -8%
CCn1c(SCC(=O)c2c[nH]c3ccccc23)nnc1-c1cccs1 | -3 | 16% | 11µM* | -16% | 4% | -10%
Cc1cc(C)nc(NC(=O)/C=C/c2ccccc2Cl)n1 | -4 | 2% | 8.9µM* | / | 0% | -6%
O=C(Nc1nc2c(F)cccc2s1)c1ccc([N+](=O)[O-])o1 | -10 | 0% | 10µM* | 16% | -14% | 5%
C/C(=N/NC(=O)c1ccc2c(c1)OCO2)c1ccc(Br)s1 | -33* | 7% | 9% | ? | -10% | -2%
CCOC(=O)c1cnc(-n2nc(C)cc2C)nc1NCCc1ccccc1 | 6 | 1% | 2% | -27% | 45µM* | -2%
N#C/C(=C\c1cc(Br)c(Br)o1)c1nc2ccccc2[nH]1 | -8 | / | / | / | 11µM* | /
CC(=O)N1CCN(Cc2nc3cc(NC(=O)c4ccccc4Cl)ccc3n2C)CC1 | -6 | 6% | 0% | -25% | 17% | -16%
CSc1ccccc1NC(=O)C1CC=CCC1 (stereo not given) | -3 | / | / | / | 11% | /
CC(C)Cn1c(N)c(-c2csc(NC(C)C)n2)c(=O)n(C)c1=O | -6 | / | / | / | ? | /
Cc1ccc(-c2cc(-c3ccccc3Cl)c(C#N)c(N)n2)o1 | 1 | 8% | 1% | -15% | 7.1µM* | ?
CCCCCCC/C=N/NC(N)=S | 3 | / | / | / | ? | /
C=CCn1c(SCC(=O)N(C)C)nc2sc3c(c2c1=O)CCC3 | -7 | 1% | 2% | -11% | 10% | -1%
